Records with an inconclusive call do not appear. The source made the active and inactive calls. How the source made its calls: active means hit-call score of the fitted dose curve at least 0.9, where 1 is the maximum; inconclusive means response in the unintended direction; inactive means score below 0.9.
target: PGR (gene 5241) (UniProt P06401); test: TOX21_PR_BLA_Followup_Agonist_ratio: Tox21 HEK293 Progesterone Receptor (PR) Agonism Beta-lactamase Follow-Up Assay, Ratio (AID 2283933)
Protocol: TOX21_PR_BLA_Followup is a secondary assay for specificity for the TOX21_PR_BLA_Agonist assay. To differentiate true PR agonists from cytotoxic substances, this follow up assay is multiplexed with a cell viability assay. The compounds were also tested for auto fluorescence that may interfere with the biological target readout resulting in potential false positives and/or negatives. To identify the compounds that stimulate PR signaling, a PR-UAS-bla GripTite cell line i.e. PR-UAS-bla HEK293T (Invitrogen, Carlsbad, CA, USA) containing a beta-lactamase reporter gene under the control of an UAS response element was used to screen Tox21 10K compound library. The cytotoxicity of the Tox21 compound library against the PR-bla cell line was tested in parallel by measuring the cell viability using CellTiter-Glo assay in the same wells. TOX21_PR_BLA_Followup_Agonist_ratio is an assay readout measuring reporter gene via receptor activity and designed using inducible reporter (beta lactamase induction) detected with GAL4 b-lactamase reporter gene. The signal is derived from the ratio of cleaved (ch2) to uncleaved (ch1) reporter gene substrate used as the measure of target activity.Data from the assay component TOX21_PR_BLA_Followup_Agonist_ratio was analyzed into 1 assay endpoint. This assay endpoint, TOX21_PR_BLA_Followup_Agonist_ratio, was analyzed in the positive analysis fitting direction relative to DMSO as the negative control and baseline of activity. Using a type of inducible reporter, measures of receptor for gain-of-signal activity can be used to understand the reporter gene at the pathway-level as they relate to the gene NR3C3. Furthermore, this assay endpoint can be referred to as a primary readout, because this assay has produced multiple assay endpoints where this one serves a reporter gene function. To generalize the intended target to other relatable targets, this assay endpoint is annotated to the nuclear receptor intended target family, where the subfamily is steroidal.
Assay Protocol: PR-UAS-bla HEK 293T cells were dispensed at 3,000 cells/5 uL of assay medium containing 2% charcoal stripped FBS per well into black wall/clear-bottom 1536-well plates using a Multidrop Combi (ThermoFisher Scientific, Waltham, MA) dispenser. After the assay plates were incubated at a 37C and 5% CO2 for 6hr, 23 nL of compounds dissolved in DMSO, positive controls or DMSO only was transferred to the assay plate by a Pintool station (Kalypsys, San Diego, CA). The plates were incubated at 37C and 5% CO2 for 16hr. Then 1 uL of LiveBLAzer B/G FRET substrate was added using a BioRAPTR FRD (Flying Reagent Dispenser, Aurora Discovery, San Diego, CA). After the plates were incubated at room temperature for 2 hours, fluorescence intensity was measured by an Envision plate reader (PerkinElmer, Shelton, CT).

PGR (gene 5241), sequence (P06401 whole entry, looked up): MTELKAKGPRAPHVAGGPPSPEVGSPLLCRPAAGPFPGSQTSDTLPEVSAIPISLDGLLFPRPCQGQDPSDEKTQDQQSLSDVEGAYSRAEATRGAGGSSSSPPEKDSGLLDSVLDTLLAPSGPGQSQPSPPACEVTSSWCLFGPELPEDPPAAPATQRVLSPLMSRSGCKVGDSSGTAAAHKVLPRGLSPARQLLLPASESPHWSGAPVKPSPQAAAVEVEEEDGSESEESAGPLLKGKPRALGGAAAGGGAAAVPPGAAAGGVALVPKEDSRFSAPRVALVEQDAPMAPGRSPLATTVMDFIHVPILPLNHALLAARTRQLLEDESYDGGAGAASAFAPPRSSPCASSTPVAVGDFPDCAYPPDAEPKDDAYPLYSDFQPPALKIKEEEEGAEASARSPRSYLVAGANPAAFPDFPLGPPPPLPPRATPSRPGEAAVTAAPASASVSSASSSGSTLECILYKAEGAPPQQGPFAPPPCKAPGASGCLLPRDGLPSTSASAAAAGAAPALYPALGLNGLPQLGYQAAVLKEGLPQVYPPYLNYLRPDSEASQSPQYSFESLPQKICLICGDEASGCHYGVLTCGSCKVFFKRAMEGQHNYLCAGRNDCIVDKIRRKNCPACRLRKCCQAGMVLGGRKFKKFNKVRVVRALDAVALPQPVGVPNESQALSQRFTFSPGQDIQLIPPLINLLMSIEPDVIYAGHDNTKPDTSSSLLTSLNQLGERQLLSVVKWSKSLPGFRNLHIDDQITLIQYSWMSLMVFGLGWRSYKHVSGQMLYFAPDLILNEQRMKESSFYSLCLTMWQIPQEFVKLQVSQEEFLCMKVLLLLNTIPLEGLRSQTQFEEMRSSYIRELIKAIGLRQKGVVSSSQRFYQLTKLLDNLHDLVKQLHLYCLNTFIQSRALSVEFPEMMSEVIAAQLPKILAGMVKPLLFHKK

Structure (SMILES)	AC50	outcome
C[C@]12Cc3nonc3C[C@@H]1CC[C@@H]1[C@@H]2CC[C@@]2(C)[C@H]1CC[C@]2(C)O	6110 nM (active)	–
CC(=O)O[C@H]1CC[C@@]2(C)C(=CC[C@@H]3[C@@H]2CC[C@]2(C)C(=O)CC[C@@H]32)C1	–	inactive
CCC(=O)O[C@@H]1C=C2CCC3C(CCC4(C)C3CC[C@@H]4OC(=O)CC)C2CC1 (some centres not stated)	4480 nM (active)	–
CC[C@]1(O)CC[C@H]2[C@@H]3CCC4=CCCC[C@@H]4[C@H]3CC[C@@]21C	686 nM (active)	–
C[C@]12CC[C@H]3[C@@H](CCC4=CC(=O)CC[C@@H]43)[C@@H]1CC[C@@H]2OC(=O)CCc1ccco1	2160 nM (active)	–
O=C1C(Cl)C(CCl)CN1c1cccc(C(F)(F)F)c1 (configuration not stated)	–	inactive
C#C[C@]1(O)CC[C@H]2[C@@H]3CCC4=CC(=O)CCC4=C3C=C[C@@]21CC	144 nM (active)	–
C[C@]12CC[C@H]3[C@@H](CCC4=CC(=O)CC[C@@H]43)[C@@H]1CC[C@@H]2OC(=O)CCC1CCCCC1	2390 nM (active)	–
CCOP(=S)(OCC)Oc1cc(Cl)c(Br)cc1Cl	–	inactive
C[C@]12CC[C@H]3[C@@H](CC[C@@]45O[C@@H]4C(O)=C(C#N)C[C@]35C)[C@@H]1CC[C@@H]2O	–	inactive
N#Cc1cc(I)c(O)c(I)c1	–	inactive
Nc1ccc(Cl)cc1C(=O)c1ccccc1F	–	inactive
O=C(CBr)Nc1ccc(Cl)cc1C(=O)c1ccccc1F	–	inactive
C[C@]12Cc3cn[nH]c3C[C@@H]1CC[C@@H]1[C@@H]2CC[C@@]2(C)[C@H]1CC[C@]2(C)O	6440 nM (active)	–
C=C1C[C@@H]2[C@H](CC[C@]3(C)C(=O)CC[C@@H]23)[C@@]2(C)C=CC(=O)C=C12	–	inactive
COc1ccc2c(c1OC)CN1CCc3cc4c(cc3C1C2)OCO4 (configuration not stated)	–	inactive
CCOC(=O)C1(c2ccccc2)CCN(CCC(C#N)(c2ccccc2)c2ccccc2)CC1	–	inactive

Source: PubChem BioAssay (EPA / NIEHS)
